Inconclusive results are not listed. Active and inactive are the calls of the source. The calls were made as follows: active = hit-call score of the fitted dose curve at least 0.9, where 1 is the maximum; inconclusive = response in the unintended direction; inactive = score below 0.9.

The nature of the test: ATG_GAL4_TRANS: Attagene TRANS-FACTORIAL HepG2 Assay for GAL4 (Internal Marker) (AID 2282976). The settings on record: HepG2 Attagene TRANS GAL4 internal marker reporter. Here is the method: ATG_TRANS is a cell-based, multiplexed-readout assay that uses HepG2, a human liver cell line, with measurements taken at 24 hours after chemical dosing in a 24-well plate.ATG_GAL4_TRANS is one of 30 assay component(s) measured or calculated from the ATG_TRANS assay. It is designed to make measurements of mRNA induction, a form of inducible reporter, as detected with fluorescence intensity signals by Reverse transcription polymerase chain reaction (RT-PCR) and Capillary electrophoresis technology.Data from the assay component ATG_GAL4_TRANS was analyzed into 1 assay endpoint. This assay endpoint, ATG_GAL4_TRANS, was analyzed in the positive analysis fitting direction relative to DMSO as the negative control and baseline of activity. Using a type of inducible reporter, measures of mRNA for gain-of-signal activity can be used to understand the background control at the transcription factor-level as they relate to the gene . Furthermore, this assay endpoint can be referred to as a secondary readout, because this assay has produced multiple assay endpoints where this one serves a background control function. To generalize the intended target to other relatable targets, this assay endpoint is annotated to the background measurement intended target family, where the subfamily is baseline control.
Human liver HepG2 cells are transiently transfected with multiple reporter transcription units (MRTUs) in 6-well plates using FuGene 6 reagent (Roche; 3 ml FuGene/1 mg DNA). The MRTU constructs are regulated by a cis-regulating element (promoter). […] A major difference between the CIS and TRANS system is that in CIS activities of endogenous TFs are measured, whereas the TRANS assay evaluates changes in activities of exogenous, chimeric NR-Gal4 proteins. […] At the end of 24 hour incubation, total RNA was isolated using TriZol reagent (Invitrogen). The isolated RNA is then reverse-transcribed using oligo(dT) primer and Mo-MLV reverse transcriptase (Invitrogen) with DNAse I (Ambion) treatment for 30 min. The one-tenth of the produced cDNA was amplified by PCR using Taq DNA polymerase (Invitrogen) and two reporter sequence-specific primers. The PCR products were fluorescently labeled by primer extension with 6-arboxyfluorescein (6-FAM) 5'-labeled reporter sequence-specific primer (2 min at 95 C, 20 s at 68 C and 10 min at 72 C) and these products were digested with 5U of HpaI (New England Biolabs) for 2h at 37 C. The fragments were purified using Qiaquick PCR columns (Qiagen), analyzed on an ABI 3130xL genetic analyzer (Applied Biosystems) with peak positions identified by using a set of X-rhodamine (ROX)-labeled MapMarker1000 molecular weight standards (BioVentures). The raw capillary electrophoresis data was processed using Attagraph software (Attagene).
On to `CC1(C)[C@@H]2CC[C@@]1(C)[C@H](O)C2`, for which the call was inactive. For the compound `C=C(C)C(=O)Nc1ccc(Cl)c(Cl)c1`, the compound was classed as inactive.

`O=C1NC(=O)c2ccccc21`: the compound was classed as inactive. The same measure for `O=C(O)c1cn(C2CC2)c2cc(N3CCNCC3)c(F)cc2c1=O`: “inactive”; for `COC(=O)OC`: “inactive”. The same measure for `CC1(C)C(=O)N(Br)C(=O)N1Cl`: “inactive”; for `CC1(C)OC[C@@H]2O[C@@]3(C(=O)O)OC(C)(C)O[C@H]3[C@@H]2O1`: “inactive”. The same measure for `Nc1ccc(F)c([N+](=O)[O-])c1`: “inactive”; for `CN1Cc2c(N)cccc2C(c2ccccc2)C1` (stereo not given): “inactive”.

Consider `OCC(CO)(CO)COCC(CO)(CO)CO`, for which the result was inactive. The same measure for `Clc1ccc2c(c1)C(N1CCNCC1)=Nc1ccccc1O2`: “inactive”; for `Sc1nc(S)nc(S)n1`: “inactive”. The same measure for `CC(=O)OCC=Cc1ccccc1`: “inactive”. Take `C=C[C@@H](C)CCC=C(C)C`: the compound was called inactive. The same measure for `CC(C)(Oc1ccc(CCNC(=O)c2ccc(Cl)cc2)cc1)C(=O)O`: “inactive”. The same measure for `C=C(C)C1CCC(C)CC1O` (stereo not given): “inactive”; for `NCCCCCCN`: “inactive”. The same measure for `C=CC[N+](C)(C)CC=C`: “inactive”; for `C=CCOC(=O)CCC1CCCCC1`: “inactive”; for `O=C(O)c1ccc([N+](=O)[O-])cc1`: “inactive”. Regarding `O=C1CCc2ccccc2O1`, the compound was called inactive. The same measure for `CNC[C@H](O)c1cccc(O)c1`: “inactive”. The same measure for `CCCCCCCCCCCCOCCO`: “inactive”; for `CCCCCCCCCOC(C)=O`: “inactive”.

Regarding `CCc1c(C)cc(N)c(CC)c1N`, the outcome was inactive. The same measure for `CC(C)(C#N)c1cc(Cn2cncn2)cc(C(C)(C)C#N)c1`: “inactive”; for `O=c1oc(=O)c2cc3c(=O)oc(=O)c3cc12`: “inactive”.

Take `CC(C)[C@H]1CC[C@@H](C)CC1=O`: the outcome was inactive.

Regarding `CC(C)OP(=O)(CP(=O)(OC(C)C)OC(C)C)OC(C)C`, the call was inactive.

Consider `Cc1cccc(Nc2ccccc2C(=O)O)c1C`, for which the call was inactive.

Consider `O=C(O)CN(CCN(CC(=O)O)CC(=O)O)CCN(CC(=O)O)CC(=O)O`, for which the outcome was inactive. The same measure for `CO[Si](CCCn1c(=O)n(CCC[Si](OC)(OC)OC)c(=O)n(CCC[Si](OC)(OC)OC)c1=O)(OC)OC`: “inactive”; for `CCCCCCCCC=O`: “inactive”; for `OCCN1CCNCC1`: “inactive”. Regarding `C=O`, the result was inactive. As for `COc1cc(C=O)ccc1OC(=O)C(C)C`, the compound was called inactive.

As for `Clc1cccc(Cl)n1`, the outcome was inactive. The same measure for `COc1cccc(OC)c1`: “inactive”. The same measure for `CC(C)C[C@H]1C(=O)N2CCC[C@H]2[C@]2(O)O[C@](NC(=O)[C@@H]3C=C4c5cccc6[nH]c(Br)c(c56)C[C@H]4N(C)C3)(C(C)C)C(=O)N12`: “inactive”; for `CC(CCO)CCCC(C)(C)O` (stereo not given): “inactive”.
